Rows were chosen to be rich in hits. Some 27% of all compounds tested hit in one or more screens of this group.
CYP2C19 inh: blocks human cytochrome P450 2C19. CYP2C19 Supersomes, luciferin-H EGE luminescence, 30 min. 96,000 tested, 21% active. inhibition, % at 5 µM. P33261. AID 778;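 active = CYP2C19 inhibition above a set limit at 5 µM in the primary screen, cut at about 50% in these data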;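 also: plate controls were negative control wells for no effect and 2.5 mM tranylcypromine positive control for full effect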
CYP2C19 act: cytochrome P450 2C19 (human) activation | AID 1025 | activation factor at 5 µM | 96,000 tested, under 10 active | recombinant CYP2C19, luciferin-H EGE luminescence; stronger effect = higher value; 0 = fully inhibited enzyme, 1 = untreated enzyme | P33261;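 active = activation factor of at least 2 at 5 µM in the primary screen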;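 also: 0 = wells with 2.5 mM tranylcypromine and 1 = vehicle-only wells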
CYP2C9 act: CYP2C9 (human) activation | recombinant CYP2C9, luciferin-H conversion, luminescence; stronger effect = higher value; factor 1 = untreated enzyme, 0 = blocked | activation factor at 5 µM | 96,000 tested, 1.4% active | AID 1024;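 active = activation factor of 2 or more for CYP2C9 at a 5 µM dose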;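 also: 0 = sulfaphenazole-blocked wells and 1 = vehicle-only wells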
CYP2C9 inhib: inhibitors of human CYP2C9; inhibition, % at 5 µM; 96,000 tested, 20% active; CYP2C9 Supersomes, luciferin-H conversion, luminescence;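 active = blocking of liver enzyme CYP2C9 beyond about 50% at 5 µM, limit read from the data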
Cav32 inh: human Cav3.2 channel inhibition, primary screen; O95180; Cav3.2-expressing cells, Fluo-4 calcium fluorescence FDSS; stronger effect = lower value; B-score at 10 µM; 100,000 tested, 4% active;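 active = single-dose well whose peak fluorescence ratio is a statistical outlier from its plate by either plate-standardised score or position-corrected B-score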
* = called active by the depositor; . = not tested or not shown.

SMILES	CYP2C19 inh	CYP2C19 act	CYP2C9 act	CYP2C9 inhib	Cav32 inh
CC(C)CN(C(=O)c1nn(C)c(=O)c2ccccc12)c1nc2ccccc2s1	53.2*	0.5	0.2	77.4*	-0.745
O=S(=O)(Nc1cc(Cl)ccn1)c1ccc(Cl)cc1	47.2	0.5	0.3	74.0*	-0.203
Cc1sc2ncnc(OCC(=O)N3CCN(S(=O)(=O)c4ccccc4)CC3)c2c1C	.	.	.	.	2.42
N#Cc1ccc(CSc2nnc(Cc3cccs3)n2Cc2ccco2)cc1	92.8*	0.1	0.3	65.5*	-1.72
O=C1NCC(=O)N2CCC[C@@H]12	.	.	.	.	0.464
O=C(NCc1ccco1)C1(c2ccccc2)CCCC1	57.0*	0.4	0.6	35.4	-0.15
